The structures appear in SMILES notation. Inconclusive results are not listed. Calls of active or inactive are those of the source.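 How the source made its calls, unless noted: active means viability at or below 27.92% in each of two runs, the all-compound median minus 4 SD; inconclusive means no clear call, values can overlap the other calls; inactive means the rest.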

What is called viability is a read-out of living cells in per cent, often relative to untreated cells. Usually inhibition stands for the change of the read-out against control, counted positive when it falls.

Experiment [1] can be described thus: reducers of endogenous Her2 protein level, primary screen, SKBR3 breast tumor cells, AlphaScreen, ATP viability (AID 461;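 active means Her2 level under about 52% in both replicate screens, with viability over 70% of control, limit read from the data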;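 on Her2 level: lower value means less Her2 protein in the cells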;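 on viability: percent of carrier control wells set as 100% viability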). The settings on record: 18-24 h, measured here: SKBR3 viability, ATP luminescence, at 10 µM. (In general: Bead proximity is the source of the signal in Alpha formats.)
The target of experiment [2] is Receptor tyrosine-protein kinase erbB-2 (Homo sapiens) (UniProt P04626). The description is as above. The conditions noted are these: 18-24 h, at 10 µM, stronger effect = lower value.
The nature of experiment [3]: SK-BR-3 cell growth inhibitors, pilot screen, 24 h, human (AID 572;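 active means viability at or below 10% of carrier control in both of two separate runs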;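 further: compound exposure lasted between 18 and 24 h rather than exactly 24 h; 100% = carrier-treated control wells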). The conditions noted are these: SK-BR-3 viability, CellTiter-Glo luminescence, at 10 µM, stronger effect = lower value. For orientation: Cellular ATP, detected with luciferase, serves as a proxy for viable cell number.
Experiment [4] in a line: HUVEC growth inhibition – cell-based, human, primary screen (AID 575;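 active means viability at or below 30% in both replicate assays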;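 further: 100% = median of untreated cell wells with 0.1% DMSO on each plate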). The settings on record: HUVEC proliferation, CellTiter-Glo luminescence, 72 h; at 10 µM; stronger effect = lower value.
Experiment [5] is described as follows: growth inhibitors of H69AR lung tumor, primary screen, human, duplicate replicates (AID 580;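 active means viability at or under a set limit in both replicates, limit being median viability minus 3 SD, cut at about 48% in these data, passing the limit was not always enough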;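 further: 100% = mean luminescence of untreated wells and 0% = no signal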). The settings on record: H69AR lung tumor cells viability, ATP luminescence, 72 h; at 10 µM; stronger effect = lower value.
Experiment [6] can be described thus: reversal of MRP1-mediated doxorubicin resistance, pilot screen, H69AR cells, doxorubicin co-treatment (AID 601;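 active means viability loss from added drug above about 55%, and viability with drug at most 40%, in both replicates, limit read from the data, passing the limit was not always enough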). The settings on record: CellTiter-Glo, 72 h, at 10 µM; for differential viability (reversal): stronger effect = higher value.
Experiment [7] in a line: 384-well plate pilot, post-Golgi transport modulator project, inhibition of yeast transport mutant growth (AID 636; in the data active means inhibition above about 31%). The settings on record: absorbance 615 nm, about 18 h, stronger effect = higher value.
Experiment [8] is described as follows: growth suppression of yeast trafficking mutant, preliminary HTS, modulators of trafficking downstream of Golgi apparatus project, 1536-format plate, OD 615 nm (AID 637; in the data active means inhibition above about 30%). The conditions noted are these: yeast transport mutant growth, absorbance 615 nm, 18 h; stronger effect = higher value.
Experiment [9] is described as follows: OD615 S. cerevisiae growth inhibition, permissive medium, pilot counter-assay, permissive growth control for S. cerevisiae lifespan shortening project (AID 705;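 active means growth inhibition above 25% in both replicates, a cutoff set 3 SD above the mean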). The conditions noted are these: OD615, 24 h, at 10 µM, stronger effect = higher value.
The nature of experiment [10]: Restrictive medium S. cerevisiae growth inhibition, OD615, pilot screen of yeast lifespan reduction project, restrictive growth control (AID 706;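 active means growth inhibition above a set limit, 3 SD over mean compound inhibition, in both replicates, cut at about 43% in these data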;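 further: modified DeaD lifespan yeast strain shifted to restrictive glucose medium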). The settings on record: OD615, 48 h, at 10 µM, stronger effect = higher value.
Experiment [11] can be described thus: viability gain of MRP-1-high H69AR cells under doxorubicin, pilot screen, MRP-1 activator project, CellTiter-Glo, duplicate (AID 807;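 active means viability increase at or above a cutoff of the median across tested compounds plus 3 SD, cut at about 8.5% in these data, passing the limit was not always enough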;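 further: compound pretreatment 18-22 h then 72 h combined with doxorubicin; 0% = doxorubicin alone and 100% = vehicle without doxorubicin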). The settings on record: H69AR viability with doxorubicin, CellTiter-Glo luminescence; at 10 µM; stronger effect = higher value.
Experiment [12] can be described thus: growth suppression of beta-catenin knockout HCT116, pilot screen, human colon tumor cells (AID 823;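 active means cell viability at or below a set limit in both duplicate runs, the limit being the all-compound median minus 4 SD, cut at about 23% in these data, passing the limit was not always enough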;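 further: 0% = wells killed by 20 µM Hyamine and 100% = untreated DMSO cell wells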). The settings on record: CellTiter-Glo, 60 h, at 10 µM, stronger effect = lower value.
Experiment [13] in a line: growth suppression of PTEN-deleted HCT116, pilot screen, cell-based, HCT116 clonal line, CellTiter-Glo (AID 824).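 Further: 0% = 20 µM Hyamine control and 100% = vehicle cell control.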 The settings on record: 60 h, at 10 µM, stronger effect = lower value.
The nature of experiment [14]: inhibitors of the yeast RAM network, pilot screen, dse1pr::URA3 reporter, 5-FOA selection (AID 869;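 active means inhibition over a set limit, the all-compound mean plus 3 SD, in both replicate runs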;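 further: 0% = DMSO wells with no growth and 100% = 10 µM 1-NA-PP1 with full growth; RAM network block rescues cells from 5-FOA so hits raise OD615 growth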). The conditions noted are these: S. cerevisiae dse1pr::URA3 5-FOA growth, OD615, 2 d; at 10 µM; stronger effect = higher value; strain carries analog-sensitive mutant Cbk1 kinase.
Experiment [15] is described as follows: RAM signaling pathway blockade in yeast – S. cerevisiae, Pdr1DBD-CYC8 efflux-inhibited sensitized strain, primary screen (AID 1298;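 active means RAM network inhibition above 8.4% in each of two replicates, 3 SD over the compound average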;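 further: 0% = DMSO untreated cells without growth and 100% = 10 µM 1-NA-PP1 full growth; higher means more yeast growth rescued from 5-FOA killing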). The conditions noted are these: S. cerevisiae cbk1-as DSE1-URA3 strain, 5-FOA growth OD615, 2 d; at 50 µM; stronger effect = higher value.
[16] abbreviates: H69AR cells + 2 uM doxorubicin, measured here: viability with 2 uM doxorubicin, stronger effect = lower value.
[17] abbreviates: H69AR cells, compound alone cytotoxicity.

Sequence of Receptor tyrosine-protein kinase erbB-2 (Homo sapiens) (P04626 whole entry, looked up): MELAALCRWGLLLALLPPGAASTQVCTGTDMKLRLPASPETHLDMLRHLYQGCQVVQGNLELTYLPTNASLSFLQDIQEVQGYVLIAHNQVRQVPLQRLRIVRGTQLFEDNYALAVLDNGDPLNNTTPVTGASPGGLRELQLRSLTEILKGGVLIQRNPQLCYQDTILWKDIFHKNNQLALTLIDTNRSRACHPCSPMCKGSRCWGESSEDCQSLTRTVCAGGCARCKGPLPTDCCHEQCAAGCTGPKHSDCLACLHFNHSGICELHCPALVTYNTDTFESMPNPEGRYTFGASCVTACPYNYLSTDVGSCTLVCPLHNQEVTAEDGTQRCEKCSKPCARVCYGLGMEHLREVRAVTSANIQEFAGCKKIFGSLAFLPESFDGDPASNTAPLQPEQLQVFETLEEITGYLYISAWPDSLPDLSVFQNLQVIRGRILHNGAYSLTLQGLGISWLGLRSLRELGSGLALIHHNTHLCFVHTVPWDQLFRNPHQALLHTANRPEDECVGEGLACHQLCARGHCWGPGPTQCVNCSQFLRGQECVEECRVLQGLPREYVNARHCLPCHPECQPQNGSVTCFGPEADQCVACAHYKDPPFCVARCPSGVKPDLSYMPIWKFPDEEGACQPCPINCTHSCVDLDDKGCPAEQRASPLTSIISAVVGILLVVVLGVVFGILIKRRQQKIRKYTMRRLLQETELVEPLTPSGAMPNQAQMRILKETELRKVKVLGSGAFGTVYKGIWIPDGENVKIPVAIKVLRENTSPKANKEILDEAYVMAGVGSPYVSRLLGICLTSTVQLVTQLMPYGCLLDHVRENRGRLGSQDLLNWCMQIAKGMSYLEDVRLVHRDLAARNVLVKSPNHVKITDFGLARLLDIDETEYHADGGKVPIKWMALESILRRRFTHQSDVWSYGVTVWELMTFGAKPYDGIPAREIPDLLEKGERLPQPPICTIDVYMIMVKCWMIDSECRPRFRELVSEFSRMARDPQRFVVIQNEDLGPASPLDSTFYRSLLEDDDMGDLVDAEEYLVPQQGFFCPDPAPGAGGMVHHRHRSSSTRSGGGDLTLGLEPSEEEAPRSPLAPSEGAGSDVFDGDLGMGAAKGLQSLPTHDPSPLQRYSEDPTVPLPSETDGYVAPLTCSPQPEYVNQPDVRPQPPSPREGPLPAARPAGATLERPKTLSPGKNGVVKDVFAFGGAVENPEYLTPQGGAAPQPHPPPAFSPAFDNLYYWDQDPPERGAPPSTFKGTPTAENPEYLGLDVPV

As for `O=C(O)C1C2C=CC3(CN(C4CCCC4)C(=O)C13)O2` (stereo not given), the viability in [1] is 101%; in [3], 101% (inactive); in [4] it was 100% (inactive); in [5] it was 83.7% (inactive); in [6] (setting [16]), 93.1%; in experiment [6] (setting [17]), 83.7%. Moreover, the viability was 104% (inactive) in experiment [12] and 95.5% (inactive) in experiment [13]. The Her2 level in [2] is 100% (inactive). In addition, the differential viability (reversal) in [6] (H69AR cells + 2 uM doxorubicin) is -9.36% (inactive). In addition, the results for the inhibition in experiment [7], in experiment [8] and in experiment [14] were -7.07% (inactive), -4.83% (inactive) and 2.34% (inactive), respectively. Also, the growth inhibition in experiment [9] is 1.69% (inactive); in experiment [10], 2.54% (inactive). Moreover, the viability increase in [11] is -0.64% (inactive). Moreover, in experiment [15], the RAM network inhibition is -0.17% (inactive).

With `CCOc1ccc(NC(=O)CSc2nnc(COc3c(C)cccc3C)o2)cc1`, the viability is 95% in experiment [1]; 95% (inactive) in [3]; 86.7% (inactive) in experiment [4]; 80.6% (inactive) in [5]; 86.3% in experiment [6] (setting [16]); 80.6% in experiment [6] (setting [17]). For the same compound, the viability was 98.9% (inactive) in experiment [12] and 98.3% (inactive) in experiment [13]. Besides, in experiment [2], the Her2 level is 102% (inactive). Further, in experiment [6] (H69AR cells + 2 uM doxorubicin), the differential viability (reversal) was -5.7% (inactive). Further, the inhibition in [7] was -4.93% (inactive); in experiment [8], -2.83% (inactive); in [14], 3.71% (inactive). Moreover, the growth inhibition in experiment [9] was -9.38% (inactive); in experiment [10] it was -14.3% (inactive). In addition, the viability increase in experiment [11] was -1.9% (inactive). The RAM network inhibition in experiment [15] was 8.74% (inactive).

As for `Nc1nc(N2CCCCC2)nc(N(c2ccccc2)c2ccccc2)n1`, the viability in experiment [1] was 107%; in experiment [3], 107% (inactive); in [4] it was 69.3% (inactive); in experiment [5], 70.6% (inactive); in experiment [6] (setting [16]), 75%; in [6] (setting [17]), 70.6%. The viability in [12] is 89.5% (inactive); in [13] it was 87.1% (inactive). The Her2 level in [2] is 104% (inactive). Moreover, the differential viability (reversal) in experiment [6] (H69AR cells + 2 uM doxorubicin) is -4.36% (inactive). For the same compound, the inhibition was -5.2% (inactive) in experiment [7], -2.33% (inactive) in experiment [8] and 0.36% (inactive) in experiment [14]. For the same compound, the values for the growth inhibition in experiment [9] and in [10] were -12.8% (inactive) and 8% (inactive), respectively. Besides, the viability increase in experiment [11] was -1.3% (inactive). In addition, in [15], the RAM network inhibition is 1.36% (inactive).

For `COc1ccc(-n2c(Cc3cccn3C)nnc2SCC(=O)Nc2ccc(Cl)cc2)cc1`, the viability in experiment [1] was 99%; in experiment [3], 99% (inactive); in [4], 46.6% (inactive); in [5], 70.7% (inactive); in [6] (setting [16]) it was 79%; in experiment [6] (setting [17]), 70.7%. Besides, the figures for the viability in experiment [12] and in experiment [13] were 47.6% (inactive) and 51.3% (inactive), respectively. Also, in experiment [2], the Her2 level was 58% (inactive). In addition, in experiment [6] (H69AR cells + 2 uM doxorubicin), the differential viability (reversal) was -8.34% (inactive). Moreover, the figures for the inhibition in experiment [7], in experiment [8] and in experiment [14] were -0.38% (inactive), 2% (inactive) and -0.125% (inactive), respectively. For the same compound, the growth inhibition was 4.53% (inactive) in experiment [9] and 8.94% (inactive) in experiment [10]. For the same compound, the viability increase in [11] is -6.37% (inactive). For the same compound, the RAM network inhibition in [15] is 5.81% (inactive).

Consider `CN(Cc1ccccc1)S(=O)(=O)c1ccc(S(=O)(=O)N2CCN(CCC#N)CC2)cc1`, for which the viability was 91% in [1]; 91% (inactive) in experiment [3]; 92.4% (inactive) in experiment [4]; 77.2% (inactive) in experiment [5]; 61.8% in experiment [6] (setting [16]); 77.2% in experiment [6] (setting [17]). For the same compound, the values for the viability in [12] and in experiment [13] were 96.9% (inactive) and 92.3% (inactive), respectively. For the same compound, the Her2 level in experiment [2] was 116% (inactive). Besides, in experiment [6] (H69AR cells + 2 uM doxorubicin), the differential viability (reversal) is 15.4% (inactive). Also, the inhibition in experiment [7] is -4.23% (inactive); in experiment [8] it was -7.17% (inactive); in experiment [14], 0.725% (inactive). For the same compound, the growth inhibition in [9] is -12% (inactive); in experiment [10], -4.41% (inactive). The viability increase in experiment [11] is -8.59% (inactive). Further, in experiment [15], the RAM network inhibition was 4.91% (inactive).

Source of the values: PubChem BioAssay.
